# For part of these data: Potency and affinity values are given separately.
# Experiments:
# Staphylococcus aureus = test: Antibacterial activity against Staphylococcus aureus MRSA ATCC 43300 (CO-ADD:GP_020); MIC in CAMBH media using NBS plates, by Resazurin F(560/590); type: functional; settings: Concentration 20 uM, ASSAY_TEST Inhibition of Bacterial Growth, detection method Resazurin, Fluorescence (ex560/em590), MEDIA CAMHB, plate type 384well, CORNING #3640, time 18 hr
# Acinetobacter baumannii = test: Antibacterial activity against Acinetobacter baumannii ATCC 19606 (CO-ADD:GN_034); MIC in CAMBH media using NBS plates, by Resazurin F(560/590); type: functional; settings: Concentration 20 uM, ASSAY_TEST Inhibition of Bacterial Growth, detection method Resazurin, Fluorescence (ex560/em590), MEDIA CAMHB, plate type 384well, CORNING #3640, time 18 hr
# Escherichia coli = test: Antibacterial activity against Escherichia coli ATCC 25922 (CO-ADD:GN_001); MIC in CAMBH media using NBS plates, by Resazurin F(560/590); type: functional; settings: Concentration 20 uM, ASSAY_TEST Inhibition of Bacterial Growth, detection method Resazurin, Fluorescence (ex560/em590), MEDIA CAMHB, plate type 384well, CORNING #3640, time 18 hr
# Klebsiella pneumoniae = settings: Concentration 20 uM; ASSAY_TEST Inhibition of Bacterial Growth; detection method Absorption (OD600); MEDIA CAMHB; plate type 384well; NBS; CORNING #3640; time 18 hr
# Candida albicans = settings: 20 µM
# Cryptococcus neoformans = settings: Concentration 20 uM; ASSAY_TEST Inhibition of Fungal Growth; detection method Resazurin; Absorption (OD600-OD570); plate type 384well; NBS; CORNING #3640
SMILES,Inhibition (Staphylococcus aureus) [%],Inhibition (Acinetobacter baumannii) [%],Inhibition (Escherichia coli) [%],Inhibition (Klebsiella pneumoniae) [%],Inhibition (Candida albicans) [%],Inhibition (Cryptococcus neoformans) [%]
CCCCN1C(=O)CC2CCOC21C (configuration not stated),9.16,-12.54,6.99,9.62,10.6,-12.41
CC1(C)N=C(N)N=C(N)N1c1ccc(OCCCOc2ccccc2)c(Cl)c1.CCS(=O)(=O)O,10.6,-13.57,15.29,12.4,-0.44,-3.49
ClC(Cl)(Cl)C1=Nc2c(nnn2Cc2ccccc2)CN1,1.51,7.83,14.39,3.07,-3.28,-12.54
O=[N+]([O-])c1ccccc1/C=C/C=N/N=C/c1ccccc1O,0.05,-15.14,9.06,2.2,2.43,3.86
NC(=O)N/N=C1\CC2CC1C1C=CCC21 (configuration not stated),5.27,-14.41,8.37,17.34,-2.08,-9.13
COc1cccc2c1C(CO)N1C(C#N)C3CC(C(=O)O)C(C1C2)N3C (configuration not stated),14.9,-10.77,-1.99,21.32,4.33,-4.3
CC(OC(=O)Nc1cccc(Cl)c1)C(=O)O (configuration not stated),8.5,9.43,16.3,7.75,-1.51,-11.24
O=C(O)/C=C/C(=O)Nc1cccc2cccnc12,36.64,-0.12,28.31,7.62,8.39,9.5
Cc1ccc(C)c(C(=O)CCC(=O)O)c1,9.56,8.73,0.68,19.18,8,-5.46
O=C(O)CSc1ccc(NC(=O)Nc2ccccc2F)cc1,18.21,6.88,2.53,17.8,-1.57,-6.03
Cn1cnc([N+](=O)[O-])c1Sc1nnc(-c2cccnc2)n1C,12.02,15.57,-1.31,17.06,6.51,-6.62
O=C(O)c1nc2nc(Cl)c(Cl)nc2[nH]1,-9.71,8.37,0.88,10.97,3.92,-11.32
CN(C)S(=O)(=O)c1ccc(N)c([N+](=O)[O-])c1,-6.85,12.87,8.14,9.42,1.38,-8.3
NC(=O)c1ccc(Oc2ccc(C(N)=O)cc2)cc1,7.05,9.37,0.31,15.83,-0.45,-7.62
O=P(O)(O)c1cc(-c2ccccc2)oc1-c1ccccc1,-4.92,9.92,13.72,15.02,5.26,-17.53
O=C1c2cccc(Sc3ccccc3)c2C(=O)c2c(Sc3ccccc3)cccc21,13.79,-8.62,22.23,3.23,0.05,-7.69
C[C@]12CC[C@H](O)CC1=CC[C@@H]1[C@@H]2CC[C@]2(C)c3n[nH]cc3C[C@@H]12,17.35,7.15,13.22,4.71,-0.24,-13.74
O=C(Nc1ccc(F)cc1)OCCOc1ccc([N+](=O)[O-])cc1,6.26,5.22,-7.06,8.41,4.71,-9.23
O=c1cc(-c2ccc(O)cc2)oc2c(O)c(O)c(O)c(O)c12,7.67,-15.85,3.54,11.62,6.97,-2.27
COc1ccccc1N1C(=O)CC(Sc2ccccc2N)C1=O (configuration not stated),13.62,1.84,10.06,1.73,0.29,-6.31
O=C(O)c1cc2ccccc2cc1Nc1ccccc1,0.16,5.64,-16.93,8.83,12.2,17.2
CC(=O)Nc1cc(NC(C)=O)ncn1,12.16,-10.63,12.12,16.66,3.12,-1.27

# — ChEMBL document CHEMBL4296182, “CO-ADD screening of NIH NCI Diversity Set V”
